Data from the supplement of paper PMC4466140.

What follows are binders tested against AgAbp1 (assay: SPOT peptide array binding signal intensity (averaged, normalized) (arbitrary units (background-subtracted, floor 0; scale differs between SH3 domains)); higher = stronger binding of the SH3 domain to the peptide).
Outline: (§1)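 Binding signal refers to normalized, background-subtracted spot intensity averaged over replicates, expressed in arbitrary units that differ between domains. GST-fused SH3 domains from four yeast species were incubated at 10 μg/ml overnight at 4°C on cellulose membranes of synthetic 15-mer peptides with cysteines replaced by serines. Bound protein was detected with anti-GST antibody, an HRP anti-mouse secondary and luminol, and quantified with Genespotter.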

Row | Binder | SPOT peptide array binding signal intensity
1 | RVTRKRPREPKSTND | 86

Each binder was assayed against AgBbc1 in the same assay as above.
Outline: as §1

Row | Binder | SPOT peptide array binding signal intensity
2 | RVTRKRPREPKSTND | 146

Each binder was assayed against AgBem1-D1 in the same assay as above.
Outline: as §1

Row | Binder | SPOT peptide array binding signal intensity
3 | RVTRKRPREPKSTND | 322

What follows are binders tested against AgBzz1-D1 in the same assay as above.
Outline: as §1

Row | Binder | SPOT peptide array binding signal intensity
4 | RVTRKRPREPKSTND | 18

What follows are binders tested against AgBzz1-D2 in the same assay as above.
Outline: as §1

Row | Binder | SPOT peptide array binding signal intensity
5 | RVTRKRPREPKSTND | 31

What follows are binders tested against AgCyk3 in the same assay as above.
Outline: as §1

Row | Binder | SPOT peptide array binding signal intensity
6 | RVTRKRPREPKSTND | 3

What follows are binders tested against AgFus1 in the same assay as above.
Outline: as §1

Row | Binder | SPOT peptide array binding signal intensity
7 | RVTRKRPREPKSTND | 300

Each binder was assayed against AgHof1 in the same assay as above.
Outline: as §1

Row | Binder | SPOT peptide array binding signal intensity
8 | RVTRKRPREPKSTND | 64.5

What follows are binders tested against AgHse1 in the same assay as above.
Outline: as §1

Row | Binder | SPOT peptide array binding signal intensity
9 | RVTRKRPREPKSTND | 606

The binders below were run against AgLsb1 in the same assay as above.
Outline: as §1

Row | Binder | SPOT peptide array binding signal intensity
10 | RVTRKRPREPKSTND | 3

What follows are binders tested against AgLsb4 in the same assay as above.
Outline: as §1

Row | Binder | SPOT peptide array binding signal intensity
11 | RVTRKRPREPKSTND | 72

These binders were tested against AgMyo5 in the same assay as above.
Outline: as §1

Row | Binder | SPOT peptide array binding signal intensity
12 | RVTRKRPREPKSTND | 2.5

These binders were tested against AgNbp2 in the same assay as above.
Outline: as §1

Row | Binder | SPOT peptide array binding signal intensity
13 | RVTRKRPREPKSTND | 123

What follows are binders tested against AgRvs167 in the same assay as above.
Outline: as §1

Row | Binder | SPOT peptide array binding signal intensity
14 | RVTRKRPREPKSTND | 0.667

Each binder was assayed against AgSho1 in the same assay as above.
Outline: as §1

Row | Binder | SPOT peptide array binding signal intensity
15 | RVTRKRPREPKSTND | 31

What follows are binders tested against AgSla1-D1-D2 in the same assay as above.
Outline: as §1

Row | Binder | SPOT peptide array binding signal intensity
16 | RVTRKRPREPKSTND | 178

The binders below were run against AgSla1-D3 in the same assay as above.
Outline: as §1

Row | Binder | SPOT peptide array binding signal intensity
17 | RVTRKRPREPKSTND | 7.25

These binders were tested against CaAbp1-D1 in the same assay as above.
Outline: as §1

Row | Binder | SPOT peptide array binding signal intensity
18 | RVTRKRPREPKSTND | 887

The binders below were run against CaAbp1-D2 in the same assay as above.
Outline: as §1

Row | Binder | SPOT peptide array binding signal intensity
19 | RVTRKRPREPKSTND | 550

The binders below were run against CaBbc1 in the same assay as above.
Outline: as §1

Row | Binder | SPOT peptide array binding signal intensity
20 | RVTRKRPREPKSTND | 346

Each binder was assayed against CaBem1-D1 in the same assay as above.
Outline: as §1

Row | Binder | SPOT peptide array binding signal intensity
21 | RVTRKRPREPKSTND | 40.5

Each binder was assayed against CaBzz1-D1 in the same assay as above.
Outline: as §1

Row | Binder | SPOT peptide array binding signal intensity
22 | RVTRKRPREPKSTND | 134

These binders were tested against CaBzz1-D2 in the same assay as above.
Outline: as §1

Row | Binder | SPOT peptide array binding signal intensity
23 | RVTRKRPREPKSTND | 174

Each binder was assayed against CaCyk3 in the same assay as above.
Outline: as §1

Row | Binder | SPOT peptide array binding signal intensity
24 | RVTRKRPREPKSTND | 169

The binders below were run against CaFus1 in the same assay as above.
Outline: as §1

Row | Binder | SPOT peptide array binding signal intensity
25 | RVTRKRPREPKSTND | 734

What follows are binders tested against CaHof1 in the same assay as above.
Outline: as §1

Row | Binder | SPOT peptide array binding signal intensity
26 | RVTRKRPREPKSTND | 1

What follows are binders tested against CaHse1 in the same assay as above.
Outline: as §1

Row | Binder | SPOT peptide array binding signal intensity
27 | RVTRKRPREPKSTND | 35.2

What follows are binders tested against CaLsb1 in the same assay as above.
Outline: as §1

Row | Binder | SPOT peptide array binding signal intensity
28 | RVTRKRPREPKSTND | 1.5

These binders were tested against CaLsb4 in the same assay as above.
Outline: as §1

Row | Binder | SPOT peptide array binding signal intensity
29 | RVTRKRPREPKSTND | 193

The binders below were run against CaMyo5 in the same assay as above.
Outline: as §1

Row | Binder | SPOT peptide array binding signal intensity
30 | RVTRKRPREPKSTND | 2

These binders were tested against CaNbp2 in the same assay as above.
Outline: as §1

Row | Binder | SPOT peptide array binding signal intensity
31 | RVTRKRPREPKSTND | 266

What follows are binders tested against CaRvs167 in the same assay as above.
Outline: as §1

Row | Binder | SPOT peptide array binding signal intensity
32 | RVTRKRPREPKSTND | 4

Each binder was assayed against CaRvs167-3 in the same assay as above.
Outline: as §1

Row | Binder | SPOT peptide array binding signal intensity
33 | RVTRKRPREPKSTND | 79.2

Each binder was assayed against CaSho1 in the same assay as above.
Outline: as §1

Row | Binder | SPOT peptide array binding signal intensity
34 | RVTRKRPREPKSTND | 327

What follows are binders tested against CaSla1-D1-D2 in the same assay as above.
Outline: as §1

Row | Binder | SPOT peptide array binding signal intensity
35 | RVTRKRPREPKSTND | 146

These binders were tested against CaSla1-D3 in the same assay as above.
Outline: as §1

Row | Binder | SPOT peptide array binding signal intensity
36 | RVTRKRPREPKSTND | ≤ 0

What follows are binders tested against ScAbp1 in the same assay as above.
Outline: as §1

Row | Binder | SPOT peptide array binding signal intensity
37 | RVTRKRPREPKSTND | 50

These binders were tested against ScBbc1 in the same assay as above.
Outline: as §1

Row | Binder | SPOT peptide array binding signal intensity
38 | RVTRKRPREPKSTND | 88

What follows are binders tested against ScBem1-D1 in the same assay as above.
Outline: as §1

Row | Binder | SPOT peptide array binding signal intensity
39 | RVTRKRPREPKSTND | 76

What follows are binders tested against ScBzz1-D1 in the same assay as above.
Outline: as §1

Row | Binder | SPOT peptide array binding signal intensity
40 | RVTRKRPREPKSTND | 12

What follows are binders tested against ScBzz1-D2 in the same assay as above.
Outline: as §1

Row | Binder | SPOT peptide array binding signal intensity
41 | RVTRKRPREPKSTND | 10

What follows are binders tested against ScCyk3 in the same assay as above.
Outline: as §1

Row | Binder | SPOT peptide array binding signal intensity
42 | RVTRKRPREPKSTND | 204

The binders below were run against ScFus1 in the same assay as above.
Outline: as §1

Row | Binder | SPOT peptide array binding signal intensity
43 | RVTRKRPREPKSTND | 312

The binders below were run against ScHof1 in the same assay as above.
Outline: as §1

Row | Binder | SPOT peptide array binding signal intensity
44 | RVTRKRPREPKSTND | 2.5

The binders below were run against ScHse1 in the same assay as above.
Outline: as §1

Row | Binder | SPOT peptide array binding signal intensity
45 | RVTRKRPREPKSTND | 1040

Each binder was assayed against ScLsb1 in the same assay as above.
Outline: as §1

Row | Binder | SPOT peptide array binding signal intensity
46 | RVTRKRPREPKSTND | 5.25

The binders below were run against ScLsb2 in the same assay as above.
Outline: as §1

Row | Binder | SPOT peptide array binding signal intensity
47 | RVTRKRPREPKSTND | 11

These binders were tested against ScLsb3 in the same assay as above.
Outline: as §1

Row | Binder | SPOT peptide array binding signal intensity
48 | RVTRKRPREPKSTND | 244

These binders were tested against ScLsb4 in the same assay as above.
Outline: as §1

Row | Binder | SPOT peptide array binding signal intensity
49 | RVTRKRPREPKSTND | 17

The binders below were run against ScMyo3 in the same assay as above.
Outline: as §1

Row | Binder | SPOT peptide array binding signal intensity
50 | RVTRKRPREPKSTND | 7

The binders below were run against ScMyo5 in the same assay as above.
Outline: as §1

Row | Binder | SPOT peptide array binding signal intensity
51 | RVTRKRPREPKSTND | 4.75

What follows are binders tested against ScNbp2 in the same assay as above.
Outline: as §1

Row | Binder | SPOT peptide array binding signal intensity
52 | RVTRKRPREPKSTND | 378

These binders were tested against ScPex13 in the same assay as above.
Outline: as §1

Row | Binder | SPOT peptide array binding signal intensity
53 | RVTRKRPREPKSTND | 1.25

What follows are binders tested against ScRvs167 in the same assay as above.
Outline: as §1

Row | Binder | SPOT peptide array binding signal intensity
54 | RVTRKRPREPKSTND | 20.3

What follows are binders tested against ScSho1 in the same assay as above.
Outline: as §1

Row | Binder | SPOT peptide array binding signal intensity
55 | RVTRKRPREPKSTND | 862

What follows are binders tested against ScSla1-D1-D2 in the same assay as above.
Outline: as §1

Row | Binder | SPOT peptide array binding signal intensity
56 | RVTRKRPREPKSTND | 779

These binders were tested against ScSla1-D3 in the same assay as above.
Outline: as §1

Row | Binder | SPOT peptide array binding signal intensity
57 | RVTRKRPREPKSTND | 15.2

These binders were tested against SpAbp1-D1 in the same assay as above.
Outline: as §1

Row | Binder | SPOT peptide array binding signal intensity
58 | RVTRKRPREPKSTND | 345

These binders were tested against SpBbc1 in the same assay as above.
Outline: as §1

Row | Binder | SPOT peptide array binding signal intensity
59 | RVTRKRPREPKSTND | 2.5

What follows are binders tested against SpBzz1-D1 in the same assay as above.
Outline: as §1

Row | Binder | SPOT peptide array binding signal intensity
60 | RVTRKRPREPKSTND | 184

These binders were tested against SpBzz1-D2 in the same assay as above.
Outline: as §1

Row | Binder | SPOT peptide array binding signal intensity
61 | RVTRKRPREPKSTND | ≤ 0

The binders below were run against SpCyk3 in the same assay as above.
Outline: as §1

Row | Binder | SPOT peptide array binding signal intensity
62 | RVTRKRPREPKSTND | 4.5

Each binder was assayed against SpHof1 in the same assay as above.
Outline: as §1

Row | Binder | SPOT peptide array binding signal intensity
63 | RVTRKRPREPKSTND | 222

The binders below were run against SpHof1-2 in the same assay as above.
Outline: as §1

Row | Binder | SPOT peptide array binding signal intensity
64 | RVTRKRPREPKSTND | 5.5

The binders below were run against SpHof1-3 in the same assay as above.
Outline: as §1

Row | Binder | SPOT peptide array binding signal intensity
65 | RVTRKRPREPKSTND | 316

Each binder was assayed against SpHse1 in the same assay as above.
Outline: as §1

Row | Binder | SPOT peptide array binding signal intensity
66 | RVTRKRPREPKSTND | 298

These binders were tested against SpLsb1 in the same assay as above.
Outline: as §1

Row | Binder | SPOT peptide array binding signal intensity
67 | RVTRKRPREPKSTND | 11.5

Each binder was assayed against SpLsb4 in the same assay as above.
Outline: as §1

Row | Binder | SPOT peptide array binding signal intensity
68 | RVTRKRPREPKSTND | 292

What follows are binders tested against SpMyo1 in the same assay as above.
Outline: as §1

Row | Binder | SPOT peptide array binding signal intensity
69 | RVTRKRPREPKSTND | 3

These binders were tested against SpNbp2 in the same assay as above.
Outline: as §1

Row | Binder | SPOT peptide array binding signal intensity
70 | RVTRKRPREPKSTND | 1040

What follows are binders tested against SpPex13 in the same assay as above.
Outline: as §1

Row | Binder | SPOT peptide array binding signal intensity
71 | RVTRKRPREPKSTND | 13

What follows are binders tested against SpRvs167 in the same assay as above.
Outline: as §1

Row | Binder | SPOT peptide array binding signal intensity
72 | RVTRKRPREPKSTND | 7.33

What follows are binders tested against SpSla1-D1-D2 in the same assay as above.
Outline: as §1

Row | Binder | SPOT peptide array binding signal intensity
73 | RVTRKRPREPKSTND | 1

What follows are binders tested against SpSla1-D3 in the same assay as above.
Outline: as §1

Row | Binder | SPOT peptide array binding signal intensity
74 | RVTRKRPREPKSTND | 5
